From PubChem BioAssay AID1159580 (chemical genetic matrix, 2015)
Where “and” joins values, the source holds several entries; their conditions need not be identical. Identical values can stand only once. Among all 5,500 compounds or so, about 2,000 (36%) were called active. Inconclusive results (about 18%) are left out. Cut-off read from the data, not from the text of the source: active = normalized growth mostly below about 0.91 (no sharp cut-off); inconclusive = no clear call, values can overlap the other calls; inactive = mostly above about 0.92. Some of the results follow.

Test: chemical genetic growth profiling, strain panel (AID 1159580);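 note: tested at 20 µM; growth read once vehicle control cultures reached saturation at 30 °C; 1 = growth at the plate median or of vehicle wells; lower values mean less growth of the strain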
Conditions: S. cerevisiae deletion strains, growth OD

Measured: normalized growth

CNCCC(Oc1ccc(C(F)(F)F)cc1)c1ccccc1 (stereo unspecified)
active: locus YDR137W, strain rgp1, active compounds read low 1.2 [resistant]
inactive: locus YAL013W, strain DEP1, active compounds read low 1 and 1.01 | locus YAL021C, strain ccr4, active compounds read low 0.994 | locus YAL026C, strain drs2, active compounds read low 0.991 | locus YAL030W, strain snc1, active compounds read low 0.987 | locus YAL040C, strain CLN3, active compounds read low 1.01 | locus YBL061C, strain skt5, active compounds read low 0.986 | locus YBR009C, strain hhf1, active compounds read low 0.99 | locus YBR021W, strain FUR4, active compounds read low 0.967 | locus YBR023C, strain chs3, active compounds read low 0.986 | locus YBR171W, strain sec66, active compounds read low 0.991 | locus YBR229C, strain ROT2, active compounds read low 1.01 | locus YBR231C, strain swc5, active compounds read low 0.986 | locus YBR279W, strain paf1, active compounds read low 0.985 | locus YCL011C, strain gbp2, active compounds read low 0.991 | locus YCL016C, strain dcc1, active compounds read low 0.995 | locus YCL029C, strain bik1, active compounds read low 0.99 | locus YCL061C, strain MRC1 (second series), active compounds read low 0.983 | locus YCL061C, strain MRC1, active compounds read low 0.985 | locus YCL069W, strain vba3, active compounds read low 0.998 | locus YCR088W, strain abp1, active compounds read low 0.995 | locus YDL005C, strain med2, active compounds read low 0.99 | locus YDL035C, strain GPR1, active compounds read low 0.987 | locus YDL040C, strain nat1, active compounds read low 0.985 | locus YDL074C, strain BRE1, active compounds read low 0.993 | locus YDL101C, strain DUN1, active compounds read low 1.02 | locus YDL134C, strain PPH21, active compounds read low 1.01 | locus YDL185W, strain tfp1, active compounds read low 1 | locus YDL192W, strain arf1, active compounds read low 1 | locus YDR001C, strain nth1, active compounds read low 0.998 | locus YDR069C, strain doa4, active compounds read low 0.944 | locus YDR101C, strain arx1, active compounds read low 0.987 | locus YDR150W, strain NUM1, active compounds read low 1.01 | locus YDR159W, strain sac3, active compounds read low 1 | locus YDR162C, strain NBP2, active compounds read low 0.992 | locus YDR195W, strain ref2 0.995 | locus YDR297W, strain sur2, active compounds read low 0.995 | locus YDR318W, strain mcm21, active compounds read low 0.996 | locus YDR334W, strain swr1, active compounds read low 0.987 | locus YDR335W, strain msn5, active compounds read low 1 | locus YDR363W, strain ESC2, active compounds read low 1.02 | locus YDR388W, active compounds read low 0.93 | locus YDR392W, strain spt3, active compounds read low 0.996 | locus YDR502C, strain sam2, active compounds read low 0.991 | locus YEL003W, strain gim4, active compounds read low 0.999 | locus YEL037C, strain rad23, active compounds read low 0.993 | locus YEL061C, strain CIN8 (second series), active compounds read low 0.998 | locus YEL061C, strain CIN8, active compounds read low 1.01 | locus YER002W, strain NOP16, active compounds read low 1 | locus YER015W, strain faa2, active compounds read low 0.997 | locus YER016W, strain bim1, active compounds read low 0.992 | locus YER110C, active compounds read low 0.994 | locus YER111C, strain swi4, active compounds read low 0.981 | locus YER155C, strain BEM2 (second series), active compounds read low 1.01 | locus YER155C, strain BEM2, active compounds read low 1.01 | locus YER167W, strain BCK2, active compounds read low 1.01 | locus YFR010W, strain ubp6, active compounds read low 0.972 | locus YGL078C, strain dbp3, active compounds read low 0.99 | locus YGL086W, strain mad1, active compounds read low 1 | locus YGL167C, strain pmr1, active compounds read low 0.987 | locus YGL173C, strain kem1, active compounds read low 0.982 | locus YGL227W, strain vid30, active compounds read low 0.982 | locus YGL240W, strain doc1, active compounds read low 0.975 | locus YGL248W, strain PDE1, active compounds read low 1.02 | locus YGL253W, strain hxk2, active compounds read low 0.977 | locus YGR078C, strain PAC10, active compounds read low 0.948 and 0.983 | locus YGR135W, strain pre9, active compounds read low 0.986 | locus YGR229C, strain SMI1, active compounds read low 0.949 | locus YGR252W, strain gcn5, active compounds read low 0.923 | locus YHR013C, strain ard1, active compounds read low 0.922 | locus YHR027C, strain rpn1, active compounds read low 0.991 | locus YHR030C, strain SLT2, active compounds read low 1.01 and 1 | locus YHR079C, strain IRE1 (second series), active compounds read low 0.997 | locus YHR079C, strain IRE1, active compounds read low 1.03 | locus YHR094C, strain hxt1, active compounds read low 1 | locus YHR129C, strain ARP1, active compounds read low 1.02 | locus YHR142W, strain chs7, active compounds read low 0.992 | locus YHR200W, strain rpn10, active compounds read low 0.993 | locus YIL066C, strain RNR3, active compounds read low 1.01 | locus YIL073C, strain SPO22, active compounds read low 1.25 | locus YIL125W, strain kgd1, active compounds read low 0.997 | locus YIR030C, strain dcg1, active compounds read low 1 | locus YJL092W, strain hpr5, active compounds read low 0.986 | locus YJL095W, strain BCK1 (second series), active compounds read low 0.992 | locus YJL095W, strain BCK1, active compounds read low 0.99 and 0.988 | locus YJL115W, strain asf1, active compounds read low 0.993 | locus YJL129C, strain trk1, active compounds read low 1.01 | locus YJL134W, strain LCB3, active compounds read low 1 | locus YJL154C, strain vps35, active compounds read low 1.01 | locus YJL164C, strain tpk1, active compounds read low 0.987 | locus YJL166W, strain qcr8, active compounds read low 0.99 | locus YJL168C, strain set2, active compounds read low 0.993 | locus YJL187C, strain SWE1 (second series), active compounds read low 1.02 | locus YJL187C, strain SWE1, active compounds read low 0.986 | locus YJR043C, strain POL32, active compounds read low 1 | locus YJR066W, strain TOR1, active compounds read low 0.988
